This passage reports growth results from PubChem BioAssay (NCI).

The structures appear in SMILES notation. Compounds without any hit were thinned out: in the full panel of roughly 83,000, 20% have a hit.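 48-hour exposure, single concentration, 96-well plates; percent growth endpoint where 0 means no net growth. Active: below 10.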 Unmarked numbers belong to inactive results. Activity calls are given as the source filed them.

What all share (experiment): NCI-60 one-dose screen, 48 h (100 = growth as untreated, 0 = no growth, -100 = all killed)
What all share (details): 10 µM unless noted

Assay [1] concerns HCT-15 colon.
Assay [2] deals with HT29 colon.
In assay [3] the test system is SNB-75 CNS.
Assay [4] concerns SNB-19 CNS.
The subject of assay [5] is U251 CNS.
Assay [6] relates to PC-3 prostate.
Assay [7] relates to SK-MEL-5 melanoma.
Assay [8] concerns LOX IMVI melanoma.
The test system of assay [9] is SK-MEL-28 melanoma.

For `COc1ccc2c(c1)c(-c1nc(-c3c[nH]c4ncccc34)cs1)cn2CCN`, the growth in [1] is 43.7%; in [2], 55.9%; in [3], 56.6%; in [4], 79.4%; in assay [5], 66.7%; in [6] it was 42.8%. Besides, the results for the growth in [7], in assay [8] and in assay [9] were 72.9%, 66% and 100%, respectively.

For the compound `Cn1cc(-c2csc(-c3cn(CCNC(=O)OC(C)(C)C)c4ccccc34)n2)c2cccnc21`, the growth in [1] is 60.1%; in [2], 90.9%; in [3], 88.5%; in [4] it was 94.3%; in [5] it was 83.1%; in assay [6], 36.9%. Further, the growth is 20.1% in assay [7], 82.4% in [8] and 94.3% in [9].

For `Cc1cc(N2CCCCC2)nc(N(CCNc2ccnc3cc(Cl)ccc23)Cc2ccco2)n1`, the growth in [1] is 13.8%; in [2] it was 6.61% (active); in assay [3], 43.9%; in assay [4] it was -69.9% (active); in [5], 14.4%; in assay [6], 13.9%. Also, the results for the growth in assay [7], in assay [8] and in assay [9] were -90.5% (active), -12.6% (active) and 38.9%, respectively.

`COc1ccc2c(c1)c(-c1nc(-c3cn(C)c4ncccc34)cs1)cn2CCN`: the growth in assay [1] is 58.5%; in [2], 74.5%; in assay [3] it was 78.2%; in assay [4] it was 80.7%; in assay [5], 84.8%; in assay [6] it was 70.2%. Also, the growth in assay [7] was 60.3%; in [8], 68.1%; in assay [9] it was 99%.

Consider `COc1ccc2c(c1)c(-c1nc(-c3cn(C)c4ncccc34)cs1)cn2CCCN1CCCCC1`, for which the growth is -69.9% (active) in [1]; -16.5% (active) in assay [2]; 77.5% in [3]; 55.2% in [4]; -18.4% (active) in [5]; 51.1% in [6]. In addition, the growth was 28.6% in assay [7], 28.3% in assay [8] and -77.5% (active) in assay [9].

Regarding `c1ccc2[nH]c(-c3ccc(Nc4nc(N5CCCCC5)nc(N5CCOCC5)n4)cc3)nc2c1`, the growth in [1] was -33.9% (active); in assay [2], -28.2% (active); in assay [3] it was -0.681% (active); in assay [4] it was 10.4%; in assay [5] it was 8.02% (active); in assay [6], 12.4%. For the same compound, the growth is -90.7% (active) in [7], -77.1% (active) in assay [8] and -30.2% (active) in assay [9].

On to `CCN(CC)CCCCCNc1cc(OC(=O)c2ccccc2)cc2cccnc12`, for which the growth is 78.5% in assay [1]; 20.3% in assay [2]; 70.9% in [3]; 101% in assay [4]; 98.2% in assay [5]; 77% in assay [6]. The growth is 138% in assay [7], 58.1% in assay [8] and 121% in assay [9].

For `Cn1cc(-c2csc(-c3cn(CCCN4CCCCC4)c4ccc(Br)cc34)n2)c2cccnc21`, the growth in [1] is -78.2% (active); in assay [2] it was -72.8% (active); in assay [3], 63.6%; in assay [4] it was -45.3% (active); in [5], -80.6% (active); in assay [6] it was -8.66% (active). In addition, the growth is -33.7% (active) in assay [7], -71.4% (active) in [8] and -86.6% (active) in assay [9].

As to `COc1cccc(-c2nn(-c3ccccc3)cc2-c2ccnc(NCCNS(=O)(=O)c3ccc(C(F)(F)F)cc3)c2)c1`, the growth in [1] was 11.9%; in [2], -14.6% (active); in [3], 46.8%; in assay [4], 21.8%; in assay [5], 15.4%; in assay [6], 5.74% (active). Also, the results for the growth in assay [7] and in assay [8] were -94.7% (active) and 4.44% (active), respectively.

Take `COC(=O)[C@]12CC[C@@H](C)[C@H](C)[C@@H]1C1=CC[C@@H]3[C@@]4(C)C=C(O)C(=O)C(C)=C4CC[C@@]3(C)[C@]1(C)CC2`: the growth in assay [1] is 25.2%; in [2], 11.7%; in [3], 63%; in [4] it was 59.9%; in assay [5], 43.4%; in [6], 12.7%. Besides, the growth in assay [7] was 29.5%; in [8], 16.5%.

On to `CC(C)(C)c1nc(-c2ccc(O)c(O)c2)cs1`, for which the growth in assay [1] is 36.3%; in [2] it was 92.6%; in [3], 73.1%; in assay [4], 72.1%; in assay [5], 46.9%; in assay [6] it was 54%. In addition, the results for the growth in assay [7], in assay [8] and in assay [9] were 54.4%, 63.5% and 87.8%, respectively.

On to `NNC(=O)c1nc2ccccc2[nH]1`, for which the growth in [1] was 108%; in assay [2], 103%; in assay [3] it was 97.4%; in [4], 103%; in assay [5], 86.2%; in assay [6] it was 96.7%. In addition, the growth in assay [7] is 103%; in [8], 95.3%; in assay [9] it was 111%.

As for `C[C@]12CC[C@@H]3c4ccc(O)cc4CC[C@H]3[C@@H]1C[C@H](O)[C@@H]2O`, the growth in assay [1] is 97.3%; in [2] it was 109%; in assay [3] it was 82%; in [4], 102%; in assay [5], 100%; in [6], 92.4%. In addition, the growth in assay [7] was 94.1%; in assay [8], 92.4%; in assay [9], 96.5%.

For the compound `C=C1C(=O)O[C@H]2[C@H]1CC/C(COC(=O)NCc1c[nH]c3ccccc13)=C\CC[C@@]1(C)O[C@@H]21`, the growth is 4.35% (active) in [1]; 8.59% (active) in assay [2]; 72.1% in assay [3]; 69.4% in assay [4]; 82.8% in assay [5]; 50.4% in [6]. Further, the figures for the growth in assay [7], in assay [8] and in assay [9] were 45.2%, 16.4% and 33.9%, respectively.

On to `O=C1c2ccccc2NC(c2cn(-c3ccccc3)nc2-c2cccs2)N1Cc1ccccc1` (centres undefined), for which the growth was 77.7% in assay [1]; 75% in assay [2]; 87.7% in assay [3]; 95.4% in [4]; 86.9% in assay [5]; 64.8% in assay [6]. In addition, the growth in assay [7] is 80.9%; in assay [8], 62.1%; in assay [9] it was 97.3%.

Turning to `COc1ccc(-c2nc3c(c(C)nn3-c3ccc(F)cc3)c(=O)[nH]2)cc1`, the growth is 83% in assay [1]; 58.6% in [2]; 11.1% in [3]; 75% in [4]; 44% in [5]; 78.1% in assay [6]. Moreover, the growth was 79.1% in assay [7], 75.2% in [8] and 96.8% in [9].

As to `CCN(CC)CCCCCCNc1ccnc2cc(Cl)ccc12`, the growth in assay [1] is 92.6%; in assay [2], 27%; in [3] it was 87%; in assay [4], 113%; in [5] it was 85.3%; in assay [6], 87%. The growth in assay [7] was 80.8%; in assay [8], 78%; in [9] it was 106%.

As to `CCOC(=O)N1CCN(CCCCOc2ccc(C(C)(C)CC)cc2)CC1`, the growth was 87.7% in [1]; 78.1% in assay [2]; 106% in assay [3]; 108% in [4]; 88.5% in assay [5]; 71.5% in assay [6]. Further, the growth in assay [7] is 88.6%; in [8], 99.7%; in [9] it was 100%.

As to `Cc1cc(N(CCCNc2ccnc3cc(Cl)ccc23)Cc2ccco2)nc(N2CCOCC2)n1`, the growth is 54.9% in assay [1]; 34.9% in [2]; 73.5% in [3]; 78.1% in assay [4]; 84% in assay [5]; 62.2% in assay [6]. The growth in [7] was 54.5%; in assay [8], 66%; in [9], 77.6%.
